Reference: PubChem BioAssay (NCATS)
Records with an inconclusive call do not appear. A call without a number means that no potency is given here. Activity calls are given as the source filed them. Calls follow the shape of the dose curve; as a rule, active = well fitted curve in the direction sought with a large enough effect; inconclusive = small, poorly fitted or top-dose-only effect, or another doubt; inactive = no such curve, though single readings can be large; an effect the other way counts as inactive or inconclusive.

Experiments:
[1] = qHTS of pediatric cancer cell lines to identify multiple opportunities for drug repurposing: Primary screen for SK-N-SH cells (AID 1347098); conditions: SK-N-SH viability, CellTiter-Glo luminescence, 48 h; series mostly up to 57 µM; also: nearly all actives have a fitted effect of over 65% in size; also: potency is read from the fitted curve at half-maximal effect
Procedure, shortened: (§1)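 Cells (500-1,000/well) rested 5 h, then received compounds for 48 h; metabolically active cells were measured by CellTiter-Glo luminescence. Final concentrations spanned up to 46 µM (MIPE, 11-point) or 0.59 nM-46 µM (NPC, 8-point) in primary screens, 11-point in follow-ups.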

[2] = qHTS of pediatric cancer cell lines to identify multiple opportunities for drug repurposing: Primary screen for NB1643 cells (AID 1347099); conditions: NB1643 neuroblastoma viability, CellTiter-Glo luminescence, 48 h; series mostly up to 46 µM; also: nearly all actives have a fitted effect of over 50% in size; also: potency is read from the fitted curve at half-maximal effect
Procedure, shortened: (§2)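 Readout: CellTiter-Glo luminescence, 48 h treatment. Controls DMSO (neutral) and bortezomib 2.3 µM final (positive). Potency and efficacy taken from primary-screen concentration-response curves.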

[3] = qHTS of pediatric cancer cell lines to identify multiple opportunities for drug repurposing: Primary screen for LAN-5 cells (AID 1347100); conditions: LAN-5 neuroblastoma viability, CellTiter-Glo luminescence, 48 h; series mostly up to 46 µM
Procedure, shortened: as §1

[4] = qHTS of pediatric cancer cell lines to identify multiple opportunities for drug repurposing: Primary screen for BT-12 cells (AID 1347101); conditions: BT-12 viability, CellTiter-Glo luminescence, 48 h; series mostly up to 57.3 µM; also: nearly all actives have a fitted effect of over 25% in size; also: potency is read from the fitted curve at half-maximal effect
Procedure, shortened: as §1

[5] = qHTS of pediatric cancer cell lines to identify multiple opportunities for drug repurposing: Primary screen for Rh18 cells (AID 1347102); conditions: Rh18 rhabdomyosarcoma viability, CellTiter-Glo luminescence, 48 h; series mostly up to 46 µM; also: nearly all actives have a fitted effect of over 65% in size; also: potency is read from the fitted curve at half-maximal effect
Procedure, shortened: as §1

[6] = qHTS of pediatric cancer cell lines to identify multiple opportunities for drug repurposing: Primary screen for OHS-50 cells (AID 1347103); conditions: OHS-50 osteosarcoma viability, CellTiter-Glo luminescence, 48 h; series mostly up to 57.3 µM; also: nearly all actives have a fitted effect of over 40% in size; also: potency is read from the fitted curve at half-maximal effect
Procedure, shortened: as §1

[7] = qHTS of pediatric cancer cell lines to identify multiple opportunities for drug repurposing: Primary screen for MG 63 (6-TG R) cells (AID 1347105); conditions: MG 63 (6-TG R) viability, CellTiter-Glo, 48 h; series mostly up to 46 µM; also: nearly all actives have a fitted effect of over 50% in size; also: potency is read from the fitted curve at half-maximal effect
Procedure, shortened: as §2

[8] = qHTS of pediatric cancer cell lines to identify multiple opportunities for drug repurposing: Primary screen for control Hh wild type fibroblast cells (AID 1347106); conditions: Hh wild-type fibroblast viability, CellTiter-Glo luminescence, 48 h; series mostly up to 46 µM;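 also: a drop in luminescence marks cytotoxicity and a rise apparent proliferation; nearly all actives have a fitted effect of over 55% in size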
Procedure, shortened: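 Viability after 48 h compound treatment at 37C, 500-1,000 cells/well, read as ATP luminescence with CellTiter-Glo. Primary screens used 11-point (MIPE, 0.78 nM-46 µM) or 8-point (NPC, 0.59 nM-46 µM) final concentrations; follow-up screens used 11-point dilutions.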

[9] = qHTS of pediatric cancer cell lines to identify multiple opportunities for drug repurposing: Primary screen for Rh30 cells (AID 1347107); conditions: Rh30 rhabdomyosarcoma viability, CellTiter-Glo luminescence, 48 h; series mostly up to 46 µM; also: nearly all actives have a fitted effect of over 75% in size; also: potency is read from the fitted curve at half-maximal effect
Procedure, shortened: as §1

[10] = qHTS of pediatric cancer cell lines to identify multiple opportunities for drug repurposing: Primary screen for RD cells (AID 1347104); conditions: RD rhabdomyosarcoma viability, CellTiter-Glo luminescence, 48 h; series mostly up to 46 µM; also: nearly all actives have a fitted effect of over 55% in size; also: potency is read from the fitted curve at half-maximal effect
Procedure, shortened: as §2

[11] = qHTS of pediatric cancer cell lines to identify multiple opportunities for drug repurposing: Primary screen for Rh41 cells (AID 1347108); conditions: Rh41 rhabdomyosarcoma viability, CellTiter-Glo luminescence, 48 h; series mostly up to 46 µM;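 also: luminescence drop marks cytotoxic hits; nearly all actives have a fitted effect of over 70% in size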
Procedure, shortened: as §2

[12] = qHTS of pediatric cancer cell lines to identify multiple opportunities for drug repurposing: Primary screen for Saos-2 cells (AID 1347097); conditions: Saos-2 viability, CellTiter-Glo ATP luminescence, 48 h; series mostly up to 46 µM; also: nearly all actives have a fitted effect of over 40% in size
Procedure, shortened: as §2

[13] = qHTS of pediatric cancer cell lines to identify multiple opportunities for drug repurposing: Confirmatory screen for NB1643 cells (AID 1347109); conditions: NB1643 neuroblastoma cell viability; series mostly up to 45.9 µM; also: potency is read from the fitted curve at half-maximal effect; nearly all actives have a fitted effect of over 45% in size
Procedure, shortened: as §1

[14] = qHTS of pediatric cancer cell lines to identify multiple opportunities for drug repurposing: Confirmatory screen for A673 cells (AID 1347110); conditions: A673 Ewing sarcoma cell viability; series mostly up to 45.9 µM;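 also: potency is read from the fitted curve at half-maximal effect; cells exposed to compound for 48 h before the viability read; nearly all actives have a fitted effect of over 65% in size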
Procedure, shortened: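 Concentration-response curves came straight from titrations: 11 points (0.78 nM to 46 µM) for MIPE and several concentrations (0.59 nM to 46 µM) for NPC in primary, 11 points in follow-up. Readout: ATP luminescence at 48 h.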

[15] = qHTS of pediatric cancer cell lines to identify multiple opportunities for drug repurposing: Confirmatory screen for SK-N-MC cells (AID 1347111); conditions: SK-N-MC cell viability; series mostly up to 45.9 µM;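 also: potency is read from the fitted curve at half-maximal effect; cells exposed to compound for 48 h before the readout; nearly all actives have a fitted effect of over 70% in size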
Procedure, shortened: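 Seed 500-1,000 cells/well; rest 5 h at 37 degrees C. Pin-transfer compounds, 11-point titration. Incubate 48 h. Add CellTiter-Glo, 15 min RT, read luminescence.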

[16] = qHTS of pediatric cancer cell lines to identify multiple opportunities for drug repurposing: Confirmatory screen for BT-12 cells (AID 1347112); conditions: BT-12 rhabdoid tumor cells, viability; series mostly up to 45.9 µM; also: potency is read from the fitted curve at half-maximal effect; nearly all actives have a fitted effect of over 55% in size
Procedure, shortened: as §1

[17] = qHTS of pediatric cancer cell lines to identify multiple opportunities for drug repurposing: Confirmatory screen for SJ-GBM2 cells (AID 1347116); conditions: SJ-GBM2 glioblastoma cells, viability; series mostly up to 45.9 µM; also: potency is read from the fitted curve at half-maximal effect; nearly all actives have a fitted effect of over 60% in size
Procedure, shortened: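 Viability measured as metabolically active cells via CellTiter-Glo luminescence following 48 hours of compound exposure, 11-point dilutions in confirmatory testing. 500-1,000 cells/well plated 5 hours before dosing; controls were DMSO and 2.3 µM bortezomib.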

[18] = qHTS of pediatric cancer cell lines to identify multiple opportunities for drug repurposing: Confirmatory screen for BT-37 cells (AID 1347117); conditions: BT-37 pediatric cancer cells, viability; series mostly up to 45.9 µM; also: potency is read from the fitted curve at half-maximal effect; nearly all actives have a fitted effect of over 55% in size
Procedure, shortened: as §1

[19] = qHTS of pediatric cancer cell lines to identify multiple opportunities for drug repurposing: Confirmatory screen for TC32 cells (AID 1347118); conditions: TC32 Ewing sarcoma cells viability qHTS; series mostly up to 45.9 µM;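 also: potency is read from the fitted curve at half-maximal effect; cells exposed to compound for 48 h before the read; nearly all actives have a fitted effect of over 65% in size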
Procedure, shortened: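 TC32 cells, 500-1,000/well in growth medium, compound-treated 48 h at 37 °C; viability from CellTiter-Glo luminescence. Primary screen: MIPE 11-point (0.78 nM–46 µM final), NPC 8-point (0.59 nM–46 µM final); confirmatory at 11-point dilutions.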

[20] = qHTS of pediatric cancer cell lines to identify multiple opportunities for drug repurposing: Confirmatory screen for MG 63 (6-TG R) cells (AID 1347119); conditions: MG-63 (6-TG resistant) osteosarcoma viability; series mostly up to 45.9 µM
Procedure, shortened: as §1

CNC(C)Cc1ccc2c(c1)OCO2 (stereo not given)
Potency [1]: inactive
Potency [2]: inactive
Potency [3]: inactive
Potency [4]: inactive
Potency [5]: inactive
Potency [6]: inactive
Potency [7]: inactive
Potency [8]: inactive
Potency [9]: inactive

CN(C)CCc1c[nH]c2ccccc12
Potency [1]: inactive
Potency [2]: inactive
Potency [3]: inactive
Potency [4]: inactive
Potency [5]: inactive
Potency [10]: inactive
Potency [7]: inactive
Potency [8]: inactive
Potency [9]: inactive
Potency [11]: inactive

C[C@H]1C(=O)O[C@@H]2CCN3CC=C(COC(=O)[C@](C)(O)[C@]1(C)O)[C@H]23
Potency [1]: inactive
Potency [2]: inactive
Potency [4]: inactive
Potency [5]: inactive
Potency [6]: inactive
Potency [10]: inactive
Potency [7]: inactive
Potency [8]: inactive
Potency [9]: inactive
Potency [11]: inactive

CCC1(c2ccccc2)CCC(=O)NC1=O (stereo not given)
Potency [1]: inactive
Potency [2]: inactive
Potency [3]: inactive
Potency [4]: inactive
Potency [5]: inactive
Potency [6]: inactive
Potency [10]: inactive
Potency [7]: inactive
Potency [8]: inactive
Potency [9]: inactive
Potency [11]: inactive

CCOC(C(=O)OCCN(C)C)(c1ccccc1)c1ccccc1
Potency [1]: inactive
Potency [2]: inactive
Potency [3]: inactive
Potency [4]: inactive
Potency [5]: inactive
Potency [10]: inactive
Potency [7]: inactive
Potency [8]: inactive
Potency [9]: inactive
Potency [11]: inactive

CNC(C)Cc1ccccc1OC (stereo not given)
Potency [1]: inactive
Potency [2]: inactive
Potency [3]: inactive
Potency [4]: inactive
Potency [5]: inactive
Potency [6]: inactive
Potency [10]: inactive
Potency [7]: inactive
Potency [8]: inactive
Potency [9]: inactive
Potency [11]: inactive

CCN(Cc1ccc(Cl)nc1)/C(=C/[N+](=O)[O-])NC
Potency [1]: inactive
Potency [2]: inactive
Potency [3]: inactive
Potency [4]: inactive
Potency [5]: inactive
Potency [6]: inactive
Potency [10]: inactive
Potency [7]: inactive
Potency [8]: inactive
Potency [9]: inactive
Potency [11]: inactive

C[C@]12CC[C@H]3[C@@H](CC=C4C[C@@H](O)CC[C@@]43C)[C@@H]1CC[C@@H]2O
Potency [1]: inactive
Potency [2]: inactive
Potency [3]: inactive
Potency [4]: inactive
Potency [5]: inactive
Potency [6]: inactive
Potency [10]: inactive
Potency [7]: inactive
Potency [8]: inactive
Potency [9]: inactive
Potency [11]: inactive

C#C[C@]1(O)CC[C@H]2[C@@H]3CCC4=CC(=O)CCC4=C3C=C[C@@]21CC
Potency [12]: inactive
Potency [3]: inactive
Potency [7]: inactive
Potency [8]: inactive

CC[n+]1c(-c2ccccc2)c2cc(N)ccc2c2ccc(N)cc21
Potency [1]: 7700 nM (active)
Potency [2]: 11900 nM (active)
Potency [4]: 3090 nM (active)
Potency [5]: 11900 nM (active)
Potency [6]: 1550 nM (active)
Potency [10]: 13300 nM (active)
Potency [13]: 11700 nM (active)
Potency [14]: 3290 nM (active)
Potency [15]: 2080 nM (active)
Potency [16]: 1470 nM (active)
Potency [17]: 3690 nM (active)
Potency [18]: 1040 nM (active)
Potency [19]: 1170 nM (active)
Potency [20]: 5850 nM (active)

Oc1c(Br)cc(Br)cc1Br
Potency [1]: inactive
Potency [2]: inactive
Potency [3]: inactive
Potency [4]: inactive
Potency [5]: inactive
Potency [6]: inactive
Potency [10]: inactive
Potency [7]: inactive
Potency [8]: inactive
Potency [9]: inactive

COP(=O)(OC)C(O)C(Cl)(Cl)Cl (stereo not given)
Potency [1]: inactive
Potency [2]: inactive
Potency [4]: inactive
Potency [5]: inactive
Potency [6]: inactive
Potency [10]: inactive
Potency [7]: inactive
Potency [8]: inactive
Potency [9]: inactive
Potency [11]: inactive

CCCCC1C(=O)NC(=O)N(C2CCCCC2)C1=O (stereo not given)
Potency [1]: inactive
Potency [2]: inactive
Potency [4]: inactive
Potency [5]: inactive
Potency [6]: inactive
Potency [10]: inactive
Potency [7]: inactive
Potency [8]: inactive
Potency [9]: inactive
Potency [11]: inactive

CN(C)C(=O)Oc1cc(OC(=O)N(C)C)cc(C(O)CNC(C)(C)C)c1 (stereo not given)
Potency [1]: inactive
Potency [2]: inactive
Potency [4]: inactive
Potency [5]: inactive
Potency [6]: inactive
Potency [10]: inactive
Potency [7]: inactive
Potency [8]: inactive
Potency [9]: inactive
Potency [11]: inactive

CC(C)=C[C@@H]1[C@@H](C(=O)OCc2coc(Cc3ccccc3)c2)C1(C)C
Potency [1]: inactive
Potency [2]: inactive
Potency [4]: inactive
Potency [5]: inactive
Potency [10]: inactive
Potency [8]: inactive
Potency [9]: inactive
Potency [11]: inactive

Cc1ccc([N+](=O)[O-])[c]2c1[O][Hg]2
Potency [1]: 1090 nM (active)
Potency [2]: 596 nM (active)
Potency [4]: 2760 nM (active)
Potency [5]: 1500 nM (active)
Potency [6]: 550 nM (active)
Potency [10]: 188 nM (active)
Potency [7]: 1330 nM (active)
Potency [9]: 2110 nM (active)
Potency [13]: 737 nM (active)
Potency [14]: 737 nM (active)
Potency [15]: 233 nM (active)
Potency [16]: 4140 nM (active)
Potency [17]: 4140 nM (active)
Potency [18]: 1470 nM (active)
Potency [19]: 261 nM (active)
Potency [20]: 5220 nM (active)
